Test results: PubChem BioAssay (NCATS)
Records with an inconclusive call do not appear. The source made the active and inactive calls. The call rests on the fitted dose curve; in most records, active means well fitted inhibition curve with a large enough effect; inconclusive means small, poorly fitted or top-dose-only effect; inactive means flat fitted curve, though single readings scatter.

Legend:
Assay in all cases: qHTS profiling for inhibitors of Plasmodium falciparum proliferation (AID 504749); further: nearly all actives have a fitted effect of over 60% in size
Details in all cases: P. falciparum in erythrocytes, SYBR Green DNA, 72 h; series mostly up to 28.7 µM
AA1029 = system: AA1029
Summary of the method: (§1)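 SYBR Green fluorescence of parasite DNA, read after lysis and overnight dark incubation, measured growth over 72 h in erythrocyte culture at 0.3% parasitemia and 2.5% hematocrit. Data normalised to DMSO and 0.29 uM artemisinin, with plate-drift correction.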

C2A = system: C2A
Summary of the method: as §1

CP211 = system: CP211
Summary of the method: as §1

CP217 = system: CP217
Summary of the method: as §1

CP237 = system: CP237
Summary of the method: as §1

CP238 = system: CP238
Summary of the method: as §1

CP250 = system: CP250
Summary of the method: as §1

CP252 = system: CP252
Summary of the method: as §1

CP256 = system: CP256
Summary of the method: as §1

CP262 = system: CP262
Summary of the method: as §1

CP265 = system: CP265
Summary of the method: as §1

CP269 = system: CP269
Summary of the method: as §1

CP325 = system: CP325
Summary of the method: as §1

CP329 = system: CP329
Summary of the method: as §1

FAB9 = system: FAB9
Summary of the method: as §1

HB3 = system: HB3
Summary of the method: as §1

JCK = system: JCK
Summary of the method: as §1

N140 = system: N140
Summary of the method: as §1

PAD = system: PAD
Summary of the method: as §1

SC27B = system: SC27B
Summary of the method: as §1

Measured: Potency
Potency means the concentration at half of the fitted maximal effect.

C[N+]1(C)[C@@H]2CC(OC(=O)[C@@H](CO)c3ccccc3)C[C@@H]1[C@H]1O[C@H]12 (stereo not given in full)
inactive: all assays above

CC(=O)N1CCN(c2ccc(OC[C@@H]3CO[C@@](Cn4ccnc4)(c4ccc(Cl)cc4Cl)O3)cc2)CC1
inactive: all assays above

C(=C/c1ccccc1)/CN1CCN(C(c2ccccc2)c2ccccc2)CC1
active: CP237 3.55 µM
inactive: all other assays above
